Bioassay records deposited in PubChem by National Center for Advancing Translational Sciences (NCATS).
SNCA viab count = GF-AFC viability counterscreen for inhibitors of alpha-synuclein gene (SNCA) expression; HEK-293-SNCA-luc viability, GF-AFC fluorescence, 24 h; Potency, µM (titrated, usually from 57.1 µM), without a hit: top-dose activity change, negative = cytotoxicity, hits mostly cytotoxic; actives 0.12% (n = 150,000);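 further: potency means the concentration at half of the fitted maximal effect; 0% = DMSO-treated cells and -100% = medium-only wells without cells; nearly all actives have a fitted effect of over 30% in size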
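Cytotoxicity counterscreen: after 24 h compound treatment of genome-edited SNCA-luciferase HEK-293 cells, live-cell protease substrate GF-AFC read by fluorescence after 30 min; activity scaled between DMSO (0%) and medium-only (-100%), curves Hill-fitted.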
KDM5B inhibitor = Primary screen for KDM5B Histone Demethylases FDH-coupled qHTS. Lysine-specific demethylase 5B (Homo sapiens), Q9UGL1. KDM5B demethylase, FDH-coupled NADH fluorescence (FDH is formaldehyde dehydrogenase). Potency, µM (doses to about 57.7 µM), hits mostly inhibitors. actives 2.6% (n = 220,000); further: potency means the concentration at half of the fitted maximal effect; 0% is about no effect; nearly all actives have a fitted effect of over 70% in size
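Measured: NADH fluorescence change, 30 min, RT. System: KDM5BΔAP 200 nM final, H3K4me3 peptide, α-KG, Fe(II), ascorbate, NAD⁺ plus FDH, pH 7.5 HEPES. Compounds: titrated, 10 min pre-incubation with enzyme.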
IP6K1 inhibitor = Primary qHTS assay for small molecule inhibitors of Inositol hexaphosphate kinase 1 (IP6K1) | Inositol hexakisphosphate kinase 1 (Homo sapiens), Q92551 | IP6K1 kinase, ADP-Glo luminescence, 2 h; stronger effect = lower value | activity change, % (series mostly up to about 58 µM) | actives 0.81% (n = 140,000); in the data active means activity change below about -25%; further: on the % scale 0 is the no-effect control and ±100 the full control effect
Target sequence (Q92551 whole entry, looked up): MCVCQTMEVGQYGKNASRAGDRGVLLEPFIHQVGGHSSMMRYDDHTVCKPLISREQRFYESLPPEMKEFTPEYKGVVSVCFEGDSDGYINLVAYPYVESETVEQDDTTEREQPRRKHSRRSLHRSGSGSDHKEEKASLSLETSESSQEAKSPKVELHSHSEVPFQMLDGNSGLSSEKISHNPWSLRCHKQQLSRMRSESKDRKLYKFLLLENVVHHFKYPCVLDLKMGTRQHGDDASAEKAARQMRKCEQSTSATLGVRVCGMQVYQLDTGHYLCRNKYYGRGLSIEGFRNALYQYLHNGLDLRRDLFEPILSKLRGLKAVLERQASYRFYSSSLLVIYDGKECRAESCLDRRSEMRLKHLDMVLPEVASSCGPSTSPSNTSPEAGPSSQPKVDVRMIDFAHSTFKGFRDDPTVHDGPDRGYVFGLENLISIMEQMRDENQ
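ADP-Glo luminescence measures ADP made by human IP6K1 during a 2 h RT reaction with ATP/IP6 (mix at 1.3 mM/130 uM); top library doses 57.5 and 19.1 uM final.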
SNCA expr inh = Primary qHTS assay for inhibitors of alpha-synuclein gene (SNCA) expression; HEK-293 SNCA-luciferase knock-in, luminescence, 24 h; actives 0.17% (n = 140,000); Potency, µM (top dose mostly 57.2 µM), without a hit: top-dose activity change, negative = inhibition, actives largely listed as inhibitors;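 further: potency means the concentration at half of the fitted maximal effect; plate controls were DMSO cells for no effect and cell-free wells for full effect; nearly all actives have a fitted effect of over 45% in size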
The depositor's hits bear a star; i = inactive; u = inconclusive; x = not tested or not shown; ! = a repeat was not active; [ ] = dose if it differs, or a comment. Most compounds without a hit are left out; they make up all but 2.8% or so of the library. Unless noted, the call rests on the fitted dose curve; in most records, active means well fitted curve in the direction sought with a large enough effect; inconclusive means small, poorly fitted or top-dose-only effect, or another doubt; inactive means no such curve, though single readings can be large; an effect the other way counts as inactive or inconclusive.

SMILES	SNCA viab count	KDM5B inhibitor	IP6K1 inhibitor	SNCA expr inh
N#C/C(=C\c1ccccc1O)C(=O)Nc1cccc(C(F)(F)F)c1	x	i	x	x
CCOCCCNCc1cccc(OCc2ccccc2)c1	x	i	x	x
COc1ccccc1NC(=O)c1cc(-c2ccccc2C(F)(F)F)nc2c1cnn2C	x	x	-7	x
COc1cccc(-c2cc(C(=O)NCc3ccccc3Cl)c3cnn(C)c3n2)c1	x	x	5	x
Cc1nn(-c2ccccc2)c2c1C(C1CC1)N(C1CN(C(=O)NC(C)(C)c3ccccc3)C1)C2=O (centres undefined)	x	x	11	x
CN(C)CCOc1ccccc1-c1ccc(C#N)cc1	9%	32µM*	8	1%
CC(C)CCSc1ccccc1C(=O)O	x	i	x	x
CN(CCc1ccccc1)[C@@H]1[C@H](O)[C@H](CO)O[C@@H]1CNC(=O)c1cccc(F)c1	4%	i	3	-21%
O=C1CN(C(=O)Cn2c(=O)c3c(ncn3Cc3ccccc3)n(Cc3ccccc3)c2=O)CCN1	x	i	x	x
Cc1cc(C)n2ncc(C(=O)N3CCC(=O)N(CC4CC4)C(C(C)C)C3)c2n1 (centres undefined)	13%	32µM*	-4	4%
COc1ccc(OC)c([S+](=O)([O-])c2nnn3c2nc(N2CCC(F)CC2)c2ccccc23)c1	9%	50µM*	6	-5%
CN1CCOc2c(C(=O)NCc3cccnc3)cc(-c3ccc(CO)cc3)cc21	-12%[87.6 µM]	40µM*	-11	5%[87.6 µM]
CNC(=O)Nc1cccn2nc(-c3ccccc3)nc12	2%	25µM*	19	176%
COc1ccc(-c2cc(N3CCCC(NC(=O)c4cccc(N(C)C)c4)C3)n[nH]2)cc1 (centres undefined)	-18%	28µM*	0	26%
O=Cc1c(-c2cc(Cl)ccc2Cl)[nH]c2ccccc12	x	i	x	x
Cc1ccncc1-c1c(C)nn2c1N(Cc1cccc(OC(F)(F)F)c1)CCC2	u	35µM*	23	u
O=C(c1cc(-c2cccs2)[nH]n1)N1CCc2nc3cc[nH]n3c(=O)c2C1	-1%	u	0	1%
N#C/C(=C\c1c[nH]c2ccccc12)C(=O)Nc1ccccc1O	x	i	x	x
O=C(NCc1cccc(C(F)(F)F)c1)c1nc2sccn2c1-c1cccc(C(F)(F)F)c1	8%	x	7	u
Cc1nnc(-c2cc(-c3ccsc3)ccn2)n1C(C)C	-8%[87.6 µM]	i	-4	16%[87.6 µM]
Cc1noc(C)c1CC(=O)N1CCCC2(C1)Nc1cccnc1NC2=NCc1ccccc1 (centres undefined)	3%	28µM*	12	3%
NC(=O)c1ccc2c(c1)C1(CCN(CC3CC3)C1)CN2Cc1ccccc1 (centres undefined)	-11%[87.6 µM]	35µM*	9	24%[87.6 µM]
OC[C@@H]1CN(Cc2ccco2)C[C@H]1c1ccncc1	-6%	i	-11	-27%
COc1ccc(Cl)cc1-c1ncc2c(n1)OCCN(Cc1ccc(F)cc1F)C2=O	-9%[87.6 µM]	35µM*	2	17%[87.6 µM]
COc1ccc(NC(=O)c2nn(-c3ccccc3C)c(=O)cc2OC)cc1	x	i	x	x
SMILES	SNCA viab count	KDM5B inhibitor	IP6K1 inhibitor	SNCA expr inh
CNC(=O)c1c(F)cccc1Nc1nc(Nc2cc3c(cc2OC)CCN3C(=O)CN(C)C)nc2[nH]ccc12	-17%	x	-5	14µM*
CN(C)C[C@@H]1CN(c2ccncn2)C[C@H]1NC(=O)c1ccc2c(c1)OCO2	-15%	u	-9	-19%
CC(=O)Nc1ccc(CN2CCn3c(nnc3C3CCNCC3)C2)cc1	-28%[87.6 µM]	13µM*	4	-1%[87.6 µM]
COc1ccccc1-c1cc2c(ccn2C)c(C(=O)NCc2c(C)cc(C)[nH]c2=O)n1	-8%[87.6 µM]	35µM*	7	18%[87.6 µM]
O=C1NCCN2CC3(CCN(C(=O)Nc4ccc5c(c4)OCCO5)CC3)CC12 (centres undefined)	-1%	25µM*	-6	107%
COc1ccccc1/C=C(\C)C(=O)c1c(C)cc(C)[nH]c1=O	x	i	x	x
Cc1ccc(-c2nnc3ccc(N4CCCCC4)nn23)nc1	0%[87.6 µM]	32µM*	-4	2%[87.6 µM]
Cn1c2c(c3ccccc31)CN(C(=O)Nc1ccc(Cl)cc1Cl)CC2	5%	22µM*	-13	48%
c1ccc(-c2ccnc3nc(CCC4CCCC4)nn23)nc1	7%	u	1	16%
CCN(C(=O)c1cccc(F)c1F)[C@@H]1CCN(c2ncccc2C#N)C[C@H]1O	2%	28µM*	13	-4%
COc1ccc(-c2ccc3nnc(CNC(=O)c4ccc(F)c(Cl)c4)n3n2)cc1	13%	28µM*	-1	-3%
Cc1nn2c(c1-c1ccccc1Oc1ccccc1)N(Cc1cccc(C(=O)O)c1)CCC2	-19%[87.6 µM]	u	6	u
CCOC(=O)[C@@H]1CN(C(=O)OCC(C)C)[C@H]2c3cccc(C)c3O[C@@H]12	x	x	4	x
CCS(=O)(=O)Nc1ccc(C(=O)N2CCN(C(C)=O)CC(O)C2)cc1 (centres undefined)	8%	i	-5	9%
COc1cc(SC)ccc1C(=O)N[C@H]1C[C@H]2C(=O)Nc3ccc(-c4ccc5c(c4)OCO5)cc3C(=O)N2C1	-2%	32µM*	-1	-18%
Cc1ccc(NC(=O)N2CCN(c3nnnn3-c3cccc(C(C)C)c3)CC2)cc1F	-5%	i	13	8%
CN1Cc2ccc(NCc3ccccc3)nc2C(C)(C(=O)NCCOc2ccccc2)C1 (centres undefined)	u	32µM*	2	43%[87.6 µM]
CCc1ccc(Nc2ncncc2-c2nc(-c3ccccc3)no2)cc1	2%	i	-6	u
Cc1nn2c(c1-c1ccccc1-c1ccccc1)N(Cc1ccc(C(=O)O)s1)CCC2	3%[87.6 µM]	i	17	-15%[87.6 µM]
Cc1cc(C(F)(F)F)nn1CC(=O)NCC1Cn2cccc2CN1Cc1ccccc1 (centres undefined)	3%	u	10	4%
COCCNc1nc2cc(C(=O)N3CC[C@H](CO)[C@@H](O)C3)ccc2n1C	4%	28µM*	-10	2%
O=C(Cc1cccc(F)c1)NCc1nnc2c(-c3nc(C4CC4)no3)cccn12	-5%	32µM*	13	21%
Cc1ccnc(C(NC(=O)CCc2cc3n(n2)CCCNC3)C2CC2)c1 (centres undefined)	0%	28µM*	4	25%
COc1ccc(-c2c(C(=O)NCCCc3ccccc3)nc3sccn23)cc1	-13%	x	4	-8%
Cc1ccc(-c2cc(C(=O)NC3CCCCC3)c3ccccc3n2)cc1	x	i	x	x
Cc1nn(-c2ccccc2)c2c1C(C1CC1)N(C1CCN(C(=O)NC3CCCC3)C1)C2=O (centres undefined)	x	x	-4	x
